Compound activity deposited in PubChem BioAssay by National Center for Advancing Translational Sciences (NCATS).
HP1b binding inh = inhibitors of HP1-beta chromodomain binding to methylated histone tails. AlphaScreen HP1-beta / biotin-H3K9me3 peptide binding. Potency, µM (series often up to 114 µM), inactives show at the top dose activity change, negative = inhibition, usual class: inhibitors. P83916. 0.56% of 390,000 active; note: nearly all actives have a fitted effect of over 70% in size
Target sequence (P83916 whole entry, looked up): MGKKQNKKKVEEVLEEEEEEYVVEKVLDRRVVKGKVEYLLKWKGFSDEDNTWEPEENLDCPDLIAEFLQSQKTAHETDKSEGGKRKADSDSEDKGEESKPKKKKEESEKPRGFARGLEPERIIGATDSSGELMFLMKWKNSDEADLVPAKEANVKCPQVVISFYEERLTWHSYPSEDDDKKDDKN
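HP1-beta protein (50 nM final) preincubated 30 min at room temperature with biotinylated H3(1-18)K9me3 peptide (50 nM) in PBS pH 7.4, 0.01% Tween-20, then compound added for 30 min. AlphaScreen streptavidin donor/nickel chelate acceptor beads (10 ug/mL final), 30 min dark, luminescence read.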
PLK1 PBD block = blocks phosphopeptide binding to human PLK1 polo-box domain. Plk1 PBD binding of FITC phosphopeptide, fluorescence polarization. Potency, µM, for inactives: max response, negative = inhibition, hits mostly inhibitors. P53350. 2.8% of 360,000 active; note: series mostly up to about 57 µM; % is set by controls: 0 for no effect and ±100 for the full control effect; nearly all actives have a fitted effect of over 65% in size
BAZ2B inh = inhibitors of human BAZ2B bromodomain; Q9UIF8; 4.4% of 360,000 active; Potency, µM (doses to about 114 µM), for the others: at the highest dose activity change, negative = inhibition, hits mostly inhibitors; AID 504333; AlphaScreen BAZ2B-H3K14Ac peptide displacement; note: % is set by controls: 0 for no effect and ±100 for the full control effect; nearly all actives have a fitted effect of over 60% in size
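Protein-peptide AlphaScreen: BAZ2B 50 nM, b-H3K14Ac 50 nM, 1x PBS pH 7.4 + 0.01% Tween-20. Preincubation 30 min RT; cpd 30 min RT (top 110 uM); beads 20 min RT, light-protected.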
JMJD2A Tudor = inhibitors of human JMJD2A Tudor domain | O75164 | AlphaScreen JMJD2A-Tudor / H3K4me3 peptide binding | Potency, µM (doses to about 114 µM), without a hit: at the highest dose activity change, negative = inhibition, actives largely listed as inhibitors | 4.4% of 390,000 active | AID 504339; note: % is set by controls: 0 for no effect and ±100 for the full control effect; nearly all actives have a fitted effect of over 50% in size
G9a block = G9a (human) methyltransferase inhibition | AID 504332 | Q96KQ7 | 8.8% of 350,000 active | Potency, µM (series often up to 102 µM), inactives show at the top dose activity, negative = inhibition, actives largely listed as inhibitors | G9a H3K9 monomethylation, AlphaScreen, 2 h; note: % is set by controls: 0 for no effect and ±100 for the full control effect; nearly all actives have a fitted effect of over 75% in size
Target sequence (Q96KQ7 913-1193 limits assumed): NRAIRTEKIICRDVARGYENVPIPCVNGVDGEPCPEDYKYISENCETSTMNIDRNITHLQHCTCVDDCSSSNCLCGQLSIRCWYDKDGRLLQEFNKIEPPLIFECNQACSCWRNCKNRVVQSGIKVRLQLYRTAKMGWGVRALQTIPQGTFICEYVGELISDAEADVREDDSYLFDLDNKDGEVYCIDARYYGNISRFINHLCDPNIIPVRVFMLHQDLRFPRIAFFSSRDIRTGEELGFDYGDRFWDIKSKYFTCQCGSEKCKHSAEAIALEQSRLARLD
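Methyltransferase reactions run at room temperature for 2 h (20 nM enzyme, 500 nM biotin-H3K9 peptide, 20 uM SAM) after a 15 min compound preincubation; product detected by AlphaScreen beads and anti-H3K9me1 antibody.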
Sfp PPTase inh = inhibitors of Bacillus subtilis Sfp phosphopantetheinyl transferase; Q9F4F7; Biochemical Sfp PPTase activity, qHTS; Potency, µM, for the others: largest response in the series, negative = inhibition, usual class: inhibitors; 3.5% of 310,000 active; AID 1490;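 note: the enzyme is Sfp with the accession as filed and its product quenches rhodamine fluorescence; 0% = enzyme reaction without inhibitor and -100% = no enzyme wells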
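Reaction rates are the 30-min fluorescence difference (ex 525, em 598 nm) in wells containing 15 nM Sfp, 5 uM rhodamine-CoA and 12.5 uM BHQ-2-YbbR at pH 7.6 with 10 mM MgCl2.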
* = called active by the depositor; ! = repeats disagree; [ ] = dose if it differs, or a comment. In the library only some 12% were active in any assay of this set; here they are far more common. Calls come from the whole dose curve; as a rule, active = well fitted curve in the direction sought with a large enough effect; inconclusive = small, poorly fitted or top-dose-only effect, or another doubt; inactive = no such curve, though single readings can be large; an effect the other way counts as inactive or inconclusive. Potency is the fitted concentration of half-maximal effect.

For COc1ccc(OC)c(NC(=O)COC(=O)c2cc3c(s2)CCC3)c1 the results were HP1b binding inh 14µM*, PLK1 PBD block inconclusive, BAZ2B inh 10µM*, JMJD2A Tudor 28µM* and Sfp PPTase inh -22%.
For COc1ccc(/C=C(\NC(=O)c2ccc(C)cc2)C(=O)NCCCn2ccnc2)cc1OC the results were HP1b binding inh -11%, PLK1 PBD block -7%, BAZ2B inh 50µM*, JMJD2A Tudor -29%, G9a block 6% and Sfp PPTase inh 15%.
Screening CO[C@H]1COC(=O)C/C=C\[C@H](C)COC(=O)[C@@H](C)NC(=O)C/C=C\[C@@H]1C returned Sfp PPTase inh 1%.
For O=c1[nH]c2cc3c(cc2cc1CN(CCc1ccccc1)Cc1nnnn1CC1CCCO1)OCO3 (centres undefined) the results were HP1b binding inh 26%, PLK1 PBD block -8%, BAZ2B inh -22%, JMJD2A Tudor -7%, G9a block inconclusive and Sfp PPTase inh 56µM*.
Screening O=C(NCc1ccccc1Cl)c1c2c(nc3ccccc13)C(=O)N(C1CCCCC1)C2 returned HP1b binding inh 6%, BAZ2B inh inconclusive, JMJD2A Tudor -20% and G9a block 0%[59 µM].
For Cc1ccc2c(=O)cc(C(=O)Nc3ccc(S(=O)(=O)Nc4nc(C)cc(C)n4)cc3)oc2c1 the results were HP1b binding inh 46%, BAZ2B inh -32%, JMJD2A Tudor -29% and G9a block -3%[59 µM].
Screening COc1ccc(CCNC(=O)c2ccc(Br)o2)cc1Br returned PLK1 PBD block -3%.
Screening COc1ccccc1CNC(=O)N/C=C/c1ccc(Cl)cc1 returned HP1b binding inh -15%, PLK1 PBD block inconclusive, BAZ2B inh -13%, JMJD2A Tudor -35%, G9a block 32µM* and Sfp PPTase inh 15%.
O=C(NCC1CC1)c1ccc(Nc2nc3ccc(Br)cc3[nH]2)cc1 was read as HP1b binding inh inconclusive, PLK1 PBD block 11µM*, BAZ2B inh -32%, JMJD2A Tudor 20µM*, G9a block inconclusive and Sfp PPTase inh 32µM*.
For O=C1CC(NCc2ccc(F)cc2)C(=O)N1c1ccccc1 (centres undefined) the results were HP1b binding inh 41%, PLK1 PBD block -9%, BAZ2B inh -15%, JMJD2A Tudor -11%, G9a block -48% and Sfp PPTase inh 9%.
For CCCN(CCC)C1=CC(=[N+]2CCCC2)CC(C)(C)C1 the results were HP1b binding inh -14%, PLK1 PBD block -11%, BAZ2B inh -13%, JMJD2A Tudor inconclusive, G9a block 1.8µM* and Sfp PPTase inh -18%.
For CCOC(=O)c1[nH]c(C)c(CCC(=O)Nc2ccc(C)cc2Cl)c1C the results were HP1b binding inh 23%[57 µM], BAZ2B inh 1%, JMJD2A Tudor -3% and G9a block 1%[59 µM].
Screening CS(=O)(=O)N1CCN(C/C=C/c2ccccc2)CC1 returned HP1b binding inh 43%, PLK1 PBD block -6%, BAZ2B inh -11%, JMJD2A Tudor -2%, G9a block inconclusive and Sfp PPTase inh 18%.
For COc1ccc(C(=S)N2CCN(S(=O)(=O)c3ccccc3)CC2)cc1 the results were HP1b binding inh 58%, PLK1 PBD block 6%, BAZ2B inh -23%, JMJD2A Tudor 24%, G9a block 13% and Sfp PPTase inh 6%.
COc1ccccc1Cc1c(-c2ccccc2)nc2ccc(Br)cn12 was read as PLK1 PBD block 3%.
Cc1csc(=O)n1CCC(=O)OCC(=O)N(C)c1c(N)n(Cc2ccccc2)c(=O)[nH]c1=O was read as PLK1 PBD block -1%.
CC(c1ccccc1)n1c(Cn2ncc3ccccc3c2=O)n[nH]c1=S (centres undefined) was read as HP1b binding inh 53%, PLK1 PBD block 1%, BAZ2B inh -25%, JMJD2A Tudor 32µM*, G9a block 3.5µM* and Sfp PPTase inh -2%.
For S=c1[nH]nc(C2CCCCC2)n1/N=C/c1ccccc1 the results were HP1b binding inh -8%, PLK1 PBD block inconclusive, BAZ2B inh -38%, JMJD2A Tudor 56µM*, G9a block 20µM* and Sfp PPTase inh -11%.
For COc1ccc(-c2cc(C(=O)Nc3ccccc3)on2)cc1 the results were HP1b binding inh 44%, PLK1 PBD block -1%, BAZ2B inh -15%, JMJD2A Tudor -9%, G9a block 9% and Sfp PPTase inh 16%.
`Clc1ccc2nc(-c3ccc(Br)s3)cn2c1` gave HP1b binding inh -4%, PLK1 PBD block -5%, BAZ2B inh -2%, JMJD2A Tudor -17%, G9a block 50µM* and Sfp PPTase inh 19%.
For COc1cc(CCC(=O)OCC(=O)NCCc2ccc(S(N)(=O)=O)cc2)cc(OC)c1OC the results were HP1b binding inh 20%, PLK1 PBD block -6% and JMJD2A Tudor -8%.
`CN(C)c1ccc(-c2cncnc2Nc2ccc(F)cc2)cc1` gave G9a block -10%[0.501 µM] and Sfp PPTase inh inconclusive.
Oc1ccc(NCc2cccc(OCc3ccccc3)c2)cc1 was read as HP1b binding inh inconclusive, PLK1 PBD block -6%, BAZ2B inh -29%, JMJD2A Tudor 50µM*, G9a block 13µM* and Sfp PPTase inh inconclusive.
For O=[N+]([O-])c1cc([N+](=O)[O-])c(Oc2c(F)ccc(F)c2F)cc1NN1CCCCC1 the results were HP1b binding inh inconclusive, PLK1 PBD block -12%, BAZ2B inh inconclusive, JMJD2A Tudor inconclusive, G9a block 32µM* and Sfp PPTase inh 16%.
`C/C(=N/NC(=O)CNc1ccc(C)cc1)c1ccc(Cl)cc1` gave HP1b binding inh -13%, PLK1 PBD block -6%, BAZ2B inh inconclusive, JMJD2A Tudor inconclusive, G9a block 45µM* and Sfp PPTase inh 5%.
`CC(C)(C)c1ccc(S(=O)(=O)/N=C2\C=C(NS(=O)(=O)c3ccccc3)C(=O)c3ccccc32)cc1` gave HP1b binding inh inconclusive, PLK1 PBD block 13µM*, BAZ2B inh 28µM*, JMJD2A Tudor 25µM*, G9a block 10µM* and Sfp PPTase inh -9%.
For Cc1nc(NC(=O)/C=C/c2ccco2)sc1C the results were HP1b binding inh -7%, PLK1 PBD block -17%, BAZ2B inh inconclusive, JMJD2A Tudor -33%, G9a block inconclusive and Sfp PPTase inh 71µM*.
O=S(=O)(c1ccc(C(F)(F)F)cc1)N1CCN(c2nc(-c3cccs3)nc3ccccc23)CC1 was read as HP1b binding inh 64% and JMJD2A Tudor -12%.
Screening O=C(NNC(=O)c1cccc(C(F)(F)F)c1)c1ccncc1 returned HP1b binding inh 15%, PLK1 PBD block -5%, BAZ2B inh inconclusive, JMJD2A Tudor -18%, G9a block 25µM* and Sfp PPTase inh 16%.
